Results published in PubChem BioAssay (NCI).
Compounds without any hit were thinned out: in the full panel of roughly 79,000, 15% have a hit. The source made the active and inactive calls. Cut-off read from the data, not from the text of the source: active = growth inhibition above about 70%; inactive = the rest.

What was measured:
[1] = NCI Yeast Anticancer Drug Screen. Data for the rad52 strain (AID 147);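 note: 0% = growth of vehicle-treated control cultures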; conditions: S. cerevisiae rad52 mutant growth inhibition, hits give high values
In short: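 Inhibition of yeast growth, referenced to vehicle controls, was the measured output for a strain with defective DNA damage repair.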

[2] = NCI Yeast Anticancer Drug Screen. Data for the wt1 strain (AID 149);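 note: 0% = growth of vehicle-treated wt1 cultures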; conditions: S. cerevisiae wt1 strain (SPY 50644) growth inhibition, hits give high values
In short: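 Each compound is tested on wt1 yeast and the loss of growth versus vehicle gives the inhibition value.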

[3] = NCI Yeast Anticancer Drug Screen. Data for the mgt1 strain (AID 153); conditions: S. cerevisiae mgt1 mutant growth inhibition, hits give high values
In short: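 In the mgt1 strain, test compounds were added and growth inhibition was determined relative to vehicle-treated controls.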

[4] = NCI Yeast Anticancer Drug Screen. Data for the rad50 strain (AID 155);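 note: 0% = growth of vehicle-only cultures of the same strain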; conditions: S. cerevisiae rad50 strain growth inhibition, hits give high values
In short: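 Vehicle-treated cultures provide the reference for the growth inhibition reported for compound-exposed, repair-deficient yeast.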

[5] = NCI Yeast Anticancer Drug Screen. Data for the mec2-1 strain (AID 157); conditions: S. cerevisiae mec2-1 strain, hits give high values
In short: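 Each compound was tested on mec2-1 yeast, a strain altered in DNA damage repair or cell cycle control. Growth inhibition is reported relative to vehicle.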

[6] = NCI Yeast Anticancer Drug Screen. Data for the rad14 strain (AID 159);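 note: 0% = growth of vehicle-treated control cultures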; conditions: S. cerevisiae rad14 strain growth inhibition, hits give high values
In short: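 Inhibition of growth is reported for a repair-deficient yeast mutant following compound treatment, calculated relative to cultures that received vehicle.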

[7] = NCI Yeast Anticancer Drug Screen. Data for the sgs1 mgt1 strain (AID 161);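 note: 0% = growth of cultures given vehicle only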; conditions: S. cerevisiae sgs1 mgt1 strain, hits give high values
In short: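 Genetically altered yeast, compound exposure, growth inhibition relative to vehicle.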

[8] = NCI Yeast Anticancer Drug Screen. Data for the CLN2oe strain (AID 163);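 note: 0% = growth of vehicle-only control cultures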; conditions: S. cerevisiae CLN2oe strain, hits give high values
In short: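 First, the altered yeast strain was treated with each compound; second, its growth was measured; finally, inhibition was derived by comparison with vehicle controls.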

[9] = NCI Yeast Anticancer Drug Screen. Data for the cln2 rad14 strain (AID 165);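 note: 0% = growth equal to vehicle treated cultures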; conditions: S. cerevisiae cln2 rad14 strain, hits give high values
In short: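 Test compounds were added to cln2 rad14 yeast cultures; inhibition of growth was then determined by comparison with vehicle treatment.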

[10] = NCI Yeast Anticancer Drug Screen. Data for the bub3 strain (AID 167); conditions: S. cerevisiae bub3 mutant strain, hits give high values
In short: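 Mutant yeast screening strain plus compound; vehicle-treated cultures serve as the 0% inhibition reference.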

[11] = NCI Yeast Anticancer Drug Screen. Data for the wt2 strain (AID 169); conditions: S. cerevisiae wt2 strain growth inhibition, hits give high values
In short: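 The panel's yeast strains carry defined changes in DNA repair or cell cycle genes. Each strain is grown with compound, and growth loss is scored relative to vehicle.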

[12] = NCI Yeast Anticancer Drug Screen. Data for the sgs1 strain (AID 173);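 note: 0% = growth of vehicle-only control cultures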; conditions: S. cerevisiae sgs1 mutant, hits give high values
In short: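 Vehicle-treated cultures served as reference for growth inhibition of a yeast strain altered in DNA damage repair or cell cycle control after compound exposure.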

[13] = NCI Yeast Anticancer Drug Screen. Data for the mlh1 rad18 strain (AID 175); conditions: S. cerevisiae mlh1 rad18 strain growth inhibition, hits give high values
In short: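 Inhibition values reflect reduced growth of mutant yeast versus vehicle-treated controls following compound exposure; the mutations affect DNA damage repair.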

[14] = NCI Yeast Anticancer Drug Screen. Data for the rad18 strain (AID 177); conditions: S. cerevisiae rad18 mutant growth inhibition, hits give high values
In short: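 Steps: expose repair-mutant yeast to compound; measure growth; express as inhibition relative to vehicle control.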

[15] = NCI Yeast Anticancer Drug Screen. Data for the mlh1 strain (AID 171);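 note: 0% = growth of vehicle-treated control cultures of the same strain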; conditions: S. cerevisiae mlh1 strain growth inhibition, hits give high values
In short: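 Inhibition values reflect reduced yeast growth in the presence of compound, referenced to vehicle controls, using a strain chosen for its alteration in DNA repair or cell cycle control.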

[16] = NCI Yeast Anticancer Drug Screen. Data for the rad50EPP+ strain (AID 151);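 note: 0% = growth of vehicle-treated control cultures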; conditions: S. cerevisiae rad50 mutant strain, hits give high values
In short: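 Genetically defined yeast (rad50EPP+, DNA damage repair alteration) is grown with compound, and inhibition of growth is expressed relative to vehicle-treated controls.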

[17] = at 5.0 µM (retest, dose inferred, filed as 0.5)
[18] = at 50.0 µM (retest, dose inferred, filed as 5.0)

Measured: growth inhibition

O=Cc1ccc2c(c1)C(=O)c1ccccc1C2=O
inactive: [1]; at 1.2 µM 4% | [1]; at 3.7 µM 11% | [1]; at 11.0 µM 33% | [2]; at 1.2 µM 1% | [2]; at 3.7 µM -1% | [2]; at 11.0 µM 7% | [2]; at 33.0 µM 18% | [2]; at 100.0 µM 31% | [3]; at 1.2 µM 0% | [3]; at 3.7 µM 9% | [3]; at 11.0 µM 9% | [3]; at 33.0 µM 33% | [3]; at 100.0 µM 55% | [4]; at 1.2 µM 2% | [4]; at 3.7 µM 16% | [4]; [17] -11% | [4]; at 11.0 µM 44% | [4]; [18] 57% | [5]; at 1.2 µM 0% | [5]; at 3.7 µM 7% | [5]; [17] 6% | [5]; at 11.0 µM 12% | [5]; at 33.0 µM 21% | [5]; [18] 21% | [5]; at 50.0 µM 30.8% | [5]; at 100.0 µM 34% | [6]; at 1.2 µM 0% | [6]; at 3.7 µM -3% | [6]; at 11.0 µM 10% | [6]; at 33.0 µM 23% | [6]; at 100.0 µM 37% | [7]; [17] 5% | [7]; [18] 8% | [7]; at 50.0 µM 39.5% | [8]; at 1.2 µM -3% | [8]; at 3.7 µM -1% | [8]; at 11.0 µM 13% | [8]; at 33.0 µM 25% | [8]; at 100.0 µM 22% | [9]; [17] -21% | [9]; [18] 16% | [9]; at 50.0 µM 35.9% | [10]; at 1.2 µM -1% | [10]; at 3.7 µM -7% | [10]; [17] -3% | [10]; at 11.0 µM 8% | [10]; at 33.0 µM 9% | [10]; [18] 8% | [10]; at 50.0 µM 36.6% | [10]; at 100.0 µM 7% | [11]; at 1.2 µM 0% | [11]; at 3.7 µM 4% | [11]; at 11.0 µM 14% | [11]; at 33.0 µM 32% | [11]; at 100.0 µM 51% | [12]; at 1.2 µM -3% | [12]; at 3.7 µM -3% | [12]; at 11.0 µM 8% | [12]; at 33.0 µM 38% | [12]; at 100.0 µM 56% | [13]; [17] 10% | [13]; [18] 61% | [13]; at 50.0 µM 67.8% | [14]; at 1.2 µM -1% | [14]; at 3.7 µM 0% | [14]; at 11.0 µM 14% | [14]; at 33.0 µM 61%
active: [1]; at 33.0 µM 79% | [1]; at 100.0 µM 92% | [4]; at 33.0 µM 80% | [4]; at 50.0 µM 77.6% | [4]; at 100.0 µM 91% | [14]; at 100.0 µM 81%

O=C(Oc1ccc2c(c1)CN(Cc1ccccc1)CO2)c1ccccc1
active: [4]; at 50.0 µM 79.2% | [6]; at 100.0 µM 87% | [7]; at 50.0 µM 77.2% | [10]; at 50.0 µM 72.7% | [12]; at 100.0 µM 70% | [13]; at 50.0 µM 83% | [14]; at 100.0 µM 72%
inactive: [1]; at 1.2 µM -3% | [1]; at 3.7 µM 4% | [1]; at 11.0 µM 8% | [1]; at 33.0 µM 18% | [1]; at 100.0 µM 38% | [2]; at 1.2 µM 2% | [2]; at 3.7 µM 4% | [2]; at 11.0 µM 8% | [2]; at 33.0 µM 13% | [2]; at 100.0 µM 10% | [3]; at 1.2 µM -1% | [3]; at 3.7 µM 0% | [3]; at 11.0 µM 2% | [3]; at 33.0 µM 10% | [3]; at 100.0 µM 39% | [4]; at 1.2 µM 2% | [4]; at 3.7 µM 2% | [4]; [17] -1% | [4]; at 11.0 µM 17% | [4]; at 33.0 µM 4% | [4]; [18] 46% | [4]; at 100.0 µM 32% | [5]; at 1.2 µM -2% | [5]; at 3.7 µM 0% | [5]; [17] -15% | [5]; at 11.0 µM 3% | [5]; at 33.0 µM 8% | [5]; [18] 3% | [5]; at 50.0 µM 25.1% | [5]; at 100.0 µM 26% | [6]; at 1.2 µM 4% | [6]; at 3.7 µM 11% | [6]; at 11.0 µM 24% | [6]; at 33.0 µM 40% | [7]; [17] 19% | [7]; [18] 40% | [8]; at 1.2 µM -5% | [8]; at 3.7 µM -5% | [8]; at 11.0 µM -1% | [8]; at 33.0 µM 16% | [8]; at 100.0 µM 42% | [9]; [17] -16% | [9]; [18] 39% | [9]; at 50.0 µM 21.9% | [10]; at 1.2 µM -4% | [10]; at 3.7 µM -2% | [10]; [17] -6% | [10]; at 11.0 µM -29% | [10]; at 33.0 µM 31% | [10]; [18] 46% | [10]; at 100.0 µM 35% | [11]; at 1.2 µM -1% | [11]; at 3.7 µM 3% | [11]; at 11.0 µM 7% | [11]; at 33.0 µM 23% | [11]; at 100.0 µM 40% | [15]; at 1.2 µM 6% | [15]; at 3.7 µM 3% | [15]; at 11.0 µM 7% | [15]; at 33.0 µM 4% | [15]; at 100.0 µM 37% | [12]; at 1.2 µM 4% | [12]; at 3.7 µM 9% | [12]; at 11.0 µM 17% | [12]; at 33.0 µM 42% | [13]; [17] -9% | [13]; [18] 49% | [14]; at 1.2 µM 17% | [14]; at 3.7 µM 15% | [14]; at 11.0 µM 19% | [14]; at 33.0 µM 28%

COC(=O)Nc1cn2ccc(C(Cl)=C(Cl)Cl)cc2n1
inactive: [1]; at 1.2 µM -12% | [1]; at 3.7 µM -17% | [1]; at 11.0 µM -21% | [1]; at 33.0 µM -33% | [1]; at 100.0 µM -16% | [2]; at 1.2 µM -16% | [2]; at 3.7 µM -21% | [2]; at 11.0 µM -33% | [2]; at 33.0 µM -29% | [2]; at 100.0 µM -33% | [16]; at 1.2 µM -27% | [16]; at 3.7 µM -19% | [16]; at 11.0 µM -32% | [16]; at 33.0 µM -27% | [16]; at 100.0 µM -28% | [4]; at 1.2 µM -22% | [4]; at 3.7 µM -32% | [4]; [17] 21% | [4]; at 11.0 µM -35% | [4]; at 33.0 µM -36% | [4]; [18] 29% | [4]; at 50.0 µM -4.2% | [4]; at 100.0 µM -32% | [5]; at 1.2 µM 4% | [5]; at 3.7 µM -5% | [5]; [17] 17% | [5]; at 11.0 µM 5% | [5]; at 33.0 µM 3% | [5]; [18] 15% | [5]; at 50.0 µM -9.5% | [5]; at 100.0 µM -4% | [6]; at 1.2 µM 18% | [6]; at 3.7 µM -11% | [6]; at 11.0 µM 1% | [6]; at 33.0 µM -13% | [6]; at 100.0 µM -17% | [7]; [17] 28% | [7]; [18] 40% | [7]; at 50.0 µM -27.6% | [9]; [17] 7% | [9]; [18] 21% | [9]; at 50.0 µM -5.65% | [10]; at 1.2 µM -8% | [10]; at 3.7 µM -14% | [10]; [17] 24% | [10]; at 11.0 µM -28% | [10]; at 33.0 µM -21% | [10]; [18] 29% | [10]; at 50.0 µM -24.1% | [10]; at 100.0 µM -20% | [11]; at 1.2 µM -40% | [11]; at 3.7 µM -33% | [11]; at 11.0 µM -50% | [11]; at 33.0 µM -49% | [11]; at 100.0 µM -53% | [15]; at 1.2 µM 29% | [15]; at 3.7 µM 23% | [15]; at 11.0 µM 14% | [15]; at 33.0 µM 10% | [15]; at 100.0 µM 12% | [12]; at 1.2 µM 6% | [12]; at 3.7 µM 2% | [12]; at 11.0 µM -18% | [12]; at 33.0 µM -16% | [12]; at 100.0 µM -11% | [13]; [17] 65% | [13]; at 50.0 µM -12.5% | [14]; at 1.2 µM -16% | [14]; at 3.7 µM -22% | [14]; at 11.0 µM -13% | [14]; at 33.0 µM -39% | [14]; at 100.0 µM -46%
active: [13]; [18] 78%
